High-throughput results from PubChem BioAssay.
Only some compounds are listed: those with a hit (about 2.1% of all), similar ones and a draw of the others.
D2 PAM-1 – Beta-Arrestin HTS for Positive Allosteric Modulators of the Human D2 Dopamine Receptor: Potentiators; potentiation, % (no concentration beside the values); DiscoveRx D2 beta-arrestin cells, luminescence, 90 min; 100% = 57 uM dopamine signal; hit rate 0.23% among 360,000; AID 624464, 2012; in the data active = potentiation above about 50%; inconclusive = mostly about 30% to 49%
Target sequence (P14416 whole entry, looked up): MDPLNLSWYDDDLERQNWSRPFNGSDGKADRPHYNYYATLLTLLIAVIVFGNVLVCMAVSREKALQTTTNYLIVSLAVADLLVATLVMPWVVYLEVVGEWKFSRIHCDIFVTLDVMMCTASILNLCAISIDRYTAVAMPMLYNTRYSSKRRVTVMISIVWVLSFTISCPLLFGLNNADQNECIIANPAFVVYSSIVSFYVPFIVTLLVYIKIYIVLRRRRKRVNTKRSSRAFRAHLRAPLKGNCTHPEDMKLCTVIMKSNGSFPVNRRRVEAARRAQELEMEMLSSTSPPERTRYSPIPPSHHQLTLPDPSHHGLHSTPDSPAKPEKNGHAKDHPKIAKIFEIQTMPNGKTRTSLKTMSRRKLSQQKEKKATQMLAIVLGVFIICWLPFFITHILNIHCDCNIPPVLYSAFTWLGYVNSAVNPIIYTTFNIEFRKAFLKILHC
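D2 cells co-treated with compound plus 50 nM dopamine (EC20) for 90 min at 37 deg C to detect potentiation. Beta-arrestin recruitment was read as enzyme-fragment luminescence after 1 h at ambient temperature. Full response was set by 57 uM dopamine.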
D2 antag – HTS Assay for Allosteric Antagonists of the Human D2 Dopamine Receptor: Primary Screen for Antagonists | AID 485344, 2010 | HEK293 TREx D2 cells, calcium flux, dopamine EC80 | D(2) dopamine receptor (Homo sapiens), P14416 | hit rate 2% among 340,000 | inhibition, % at 10 µM; in the data active = inhibition above about 30%; inactive = below that, where a call was filed; also: 0% is about no effect
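Cells plated overnight at 30 C with tetracycline; no-wash calcium dye, 30–90 min RT; 10 s baseline; compound pinned; 180 s read; EC80 dopamine added; another 180 s read.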
D2 ag-1 – Beta-Arrestin HTS for Positive Allosteric Modulators of the Human D2 Dopamine Receptor: Agonists. D(2) dopamine receptor (Homo sapiens), P14416. DiscoveRx PathHunter D2 beta-arrestin, luminescence, 90 min; 100% = 57 uM dopamine signal. activation, % (concentration not given with the values). hit rate 0.084% among 360,000; in the data active = activation above about 40%; inconclusive = between about 15% and that limit
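Agonist mode: compounds alone added to overnight-plated D2 PathHunter cells for 90 min at 37 C, with 57 uM final dopamine (EC100) defining full response. Beta-arrestin recruitment detected by chemiluminescent reagent, read after 1 h at ambient temperature.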
D2 ag-2 – HTS Assay for Allosteric Agonists of the Human D2 Dopamine Receptor: Primary Screen for Agonists. D(2) dopamine receptor (Homo sapiens), P14416. HEK293 T-REx D2 cells, calcium flux agonist mode. activation, % at 2 µM. hit rate 0.53% among 340,000. AID 485358, 2010;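 active = activation over 3 SD above normal in the single-dose calcium agonist read, cut at about 30% in these data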; also: 0% is about no effect
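Calcium-flux readout, 1 cycle/sec over 180 s following compound pin transfer, in inducible HEK293 Trex D2 cells (force-coupled); dopamine controls included. Positive calcium responses during this window marked compounds as potential agonists.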
LDHA block – qHTS assay for inhibitors of human lactate dehydrogenase. L-lactate dehydrogenase A chain (Homo sapiens), P00338. purified LDHA, NADH/diaphorase-resazurin fluorescence; stronger effect = lower value. activity change, % (values are at about 110 or 230 µM). hit rate 0.15% among 480,000. AID 1347041, 2019; in the data active = activity change below about -30%; inconclusive = mostly about -25% to -30%;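 also: plate controls were DMSO wells for no effect and wells without enzyme for full effect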
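LDH5 2 nM; NADH 0.06 mM, pyruvate 0.2 mM; 200 mM Tris pH 7.4, EDTA, Tween-20; 5 min RT. Detection: diaphorase 0.133 mg/mL + resazurin 37 µM, fluorescence ex540/em590 at 0 and 20 min; normalized to enzyme-free and DMSO wells.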
D2 PAM-2 – HTS Assay for Positive Allosteric Modulators of the Human D2 Dopamine Receptor: Primary Screen for Potentiators; HEK293 T-REx D2, calcium flux, EC20 dopamine potentiation; potentiation, % at 10 µM; hit rate 0.34% among 340,000;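 active = potentiation over 3 SD above the plate norm, cut at about 30% in these data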; also: 0% is about no effect
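Cells plated with tetracycline inducer and held overnight at 30 C; calcium dye loaded 30–90 min at room temperature; baseline taken, compound added and read 180 s; EC20 dopamine then added and read 180 s.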
* marks the source's active call; other numbers are inactive results; ? = inconclusive; . = not tested or not shown.

SMILES	D2 PAM-1	D2 antag	D2 ag-1	D2 ag-2	LDHA block	D2 PAM-2
Cc1ccc(OCCOCCN2CCN(C)CC2)c(C(C)(C)C)c1	-64	4	0	1	-32*	-16
CN(CCN1CCc2ccccc2C1)Cc1nc(Cc2ccccc2F)no1	-15	41*	1	-2	-5	-12
CCN(C1CCCCC1)S(=O)(=O)c1ccc(S(=O)(=O)NCCc2ccncc2)cc1	-6	32*	0	-2	-7	0
COc1ccc(CN2C3CCCC2CC(NC(=O)Nc2ccccc2)C3)cc1 (stereo not given)	-45	80*	-5	0	-2	-24
C/C(=N\NC(=O)c1ccccc1F)c1ccc(C#N)cc1	-4	36*	0	2	-10	5
COc1cc(C(=O)NCCc2ccc(S(=O)(=O)N3CCCC3)cc2)cc(OC)c1OC	-7	58*	-19	0	1	-29
Cc1[nH]c2ccccc2c1C(c1ccncc1)N1CCN(c2ccccn2)CC1 (stereo not given)	3	15	0	35*	-5	-21
CS(=O)(=O)Oc1ccc2c(c1)O/C(=C\c1ccc3c(c1)OCO3)C2=O	.	.	.	.	13	.
Cc1ccc(C(=O)NNC(=O)c2cc(OCC(F)(F)F)ccc2OCC(F)(F)F)cc1	-15	32*	-5	.	-3	2
Cc1cc(C(=O)OCC(=O)Nc2cc(F)ccc2F)c2ccccc2n1	.	.	.	.	30	.
CCCOC(=O)c1cc(NC(=O)c2cc(Br)ccc2OC)ccc1N1CCOCC1	.	.	.	.	-6	.
Cc1cccc(Nc2nc(C)c(C(=O)Nc3ccccc3)s2)c1	.	.	.	.	1	.
CCOc1ccc(CCn2c(-c3ccco3)nc3ccccc3c2=O)cc1OCC	1	36*	-2	0	-2	-23
COc1ccc(/C=C/C(=O)Nc2ccccc2C(=O)NCC(c2ccc(OC)cc2)N(C)C)cc1 (stereo not given)	-33	60*	0	-2	0	.
Cc1nn(-c2nc3c(c(=O)n(Cc4cccc(Cl)c4)c(=O)n3C)n2C(C)C)c(C)c1C	.	.	.	.	1	.
COc1cc(Cl)c(NC(=O)C2CCN(c3nccnc3Oc3ccc(C)cc3)CC2)c(OC)c1	.	.	.	.	10	.
Cc1ccc(CC(=O)NCc2cccnc2)cc1	.	67*	.	1	.	4
O=C(COC(=O)c1ccc(F)c(S(=O)(=O)N2CCOCC2)c1)c1ccc(Br)cc1	21	36*	3	2	-1	38*
N#Cc1cc(S(=O)(=O)c2ccc(F)cc2)c(N)[nH]c1=O	-2	5	-1	0	-3	2
CCCC1=C(C(=O)OCC)C(c2ccc(C)cc2)C(C#N)=C(N)O1 (stereo not given)	.	.	.	.	16	.
CCCN1CN(Cc2ccco2)c2nc3ccccc3n2C1	8	43*	-1	-2	0	9
Cc1ccc2nc3c(cc2c1)c(C)nn3-c1ccccc1	-4	8	-5	0	1	4
CNCc1c(OCc2ccc(F)cc2)ccc2ccccc12	-7	74*	-2	0	1	-15
O=C(Oc1ccc(Br)cc1C(=S)N1CCOCC1)c1ccc([N+](=O)[O-])cc1[N+](=O)[O-]	56*	-4	?	1	3	37*
COc1ccc([C@H]2CC(=O)C=C(c3ccc(F)nc3)C2)cc1OC	2	4	1	0	0	-6
SMILES	D2 PAM-1	D2 antag	D2 ag-1	D2 ag-2	LDHA block	D2 PAM-2
O=C(NCc1nc2ccccc2[nH]1)C1=C[C@H](C2CC2)C[C@H](OCc2ccc(CO)cc2)O1	-14	40*	-2	1	-14	2
CC[n+]1c(C)ccc2ccccc21	.	.	.	.	8	.
C=CCNCCOc1ccccc1-c1ccccc1	-39	87*	-1	8	3	-28
CC(C)(C)C(=O)NC(=S)NNC(=O)C(c1ccccc1)c1ccccc1	-21	75*	-16	99*	-3	-11
O=C(Cc1nc2ccccc2[nH]1)c1ccc(Cl)cc1	-3	-19	-2	1	0	44*
CC(=O)N1CCN(c2nnc(-c3ccc(C)cc3)c3ccccc23)CC1	0	-2	0	0	0	-5
Cc1cccc(NC(=O)NCC2CCN(CCc3ccc(F)cc3)CC2)c1C	.	.	.	.	-10	.
COc1cc(OC)c(C(=O)Oc2ccc3c(c2)OCO3)cc1OC	-6	30*	1	0	-5	13
CCC(C(=O)Nc1cc(Cl)ccc1OC)c1ccccc1 (stereo not given)	-9	4	-4	0	2	11
Cc1ccc(NC(=S)N2CCCC(c3nc4ccccc4[nH]3)C2)cc1 (stereo not given)	-11	.	2	.	-4	.
COc1ccc(S(=O)(=O)Nc2ccc3c(c2)n(C)c(=O)n3C)cc1F	-4	-3	4	-1	-4	0
O=C1CC(N2CCOCC2)C=C1Nc1ccccc1 (stereo not given)	.	.	.	.	8	.
COc1ccc(C(=O)N2CCN(Cc3cc(OC)ccc3OC)CC2)cc1	-3	-36	1	0	-13	-25
Cc1sc(-c2cc3c([nH]c2=O)CC(c2ccco2)CC3=O)nc1-c1ccc(Cl)cc1 (stereo not given)	.	.	.	.	13	.
Cc1ccc(-n2ncnc2-c2cc3c(n(-c4ccccc4)c2=O)CC(C)(C)CC3=O)cc1	.	.	.	.	5	.
Cc1cc(NS(=O)(=O)c2ccc(NC(=O)c3ccc([N+](=O)[O-])c(Cl)c3)cc2)no1	12	.	-2	.	-8	.
NC(=O)c1ccc(NCc2ccco2)c([N+](=O)[O-])c1	-14	35*	-4	1	-6	5
CC(=O)c1ccc2c(c1)C1C=CCC1C(c1ccc(S(=O)(=O)N3CCOCC3)cc1)N2 (stereo not given)	61*	3	10	1	15	14
CCC(C)C(NC(=O)c1ccc(C(C)C)cc1)C(=O)O (stereo not given)	.	.	.	.	0	.
CCCn1cc(S(=O)(=O)CC(=O)Nc2ccc(OC)cc2OC)c2ccccc21	68*	4	9	-1	28	-2
O=C(NCCc1nc2ccccc2[nH]1)c1cccc(N2CCCN(Cc3ccccc3)C2=O)c1	.	.	.	.	3	.
COc1cc(NS(=O)(=O)c2cccc(Cl)c2Cl)c(C(=O)O)cc1OC	.	.	.	.	8	.
CCn1ncc(C2=NOC(C(=O)NCc3ccccc3)C2)c1C (stereo not given)	-4	-7	-2	0	-4	-3
